Assay outcomes deposited in PubChem BioAssay by The Scripps Research Institute Molecular Screening Center.
hcDAF-12 act: activators of H. contortus DAF-12 nuclear receptor | HEK293 hcDAF-12 lit1-tk-luc reporter, luminescence; 0% DMSO, 100% Δ7-dafachronic acid | activation, % at 6.8 µM | hit rate 1.4% among 370,000 | AID 652067;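 active means activation above the mean of all tested compounds plus 3 SD, cut at about 5.5% in these data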;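 further: 100% = response to 3 µM Δ7-dafachronic acid high control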
hgDAF-12 ag: activates the H. glycines DAF-12 receptor ligand-binding domain; hit rate 1.8% among 370,000; activation, % at 6.8 µM; HEK293 GAL4-hgDAF12 UAS-luciferase reporter, agonist luminescence; normalized to butyrate control;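 active means activation above a cutoff set at the mean of all screened compounds plus 3 SD, cut at about 10% in these data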;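 further: 0% = DMSO wells and 100% = sodium butyrate wells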
SMARCA2 act: activators of SMARCA2 function. hit rate 1% among 370,000. activation, % at 9.1 µM. MG213 cells, MMTV-luciferase reporter, dexamethasone, overnight. AID 652017; in the data active means activation above about 7.8%;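 further: 0% = vehicle wells and 100% = reference activator wells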
DAX1 inh-1: NR0B1 (DAX1) inhibition; hit rate 0.99% among 340,000; inhibition, % at 6.75 µM; HEK293 Gal4-DAX1 luciferase reporter, luminescence; P51843;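 active means inhibition above the mean over all tested compounds plus 3 SD, cut at about 4.2% in these data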;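 further: 0% = DAX1-transfected cells with DMSO and 100% = empty-vector control cells with DMSO; inhibition shows as a rise in luminescence from relieved DAX1 repression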
Target sequence (P51843 207-470 limits assumed): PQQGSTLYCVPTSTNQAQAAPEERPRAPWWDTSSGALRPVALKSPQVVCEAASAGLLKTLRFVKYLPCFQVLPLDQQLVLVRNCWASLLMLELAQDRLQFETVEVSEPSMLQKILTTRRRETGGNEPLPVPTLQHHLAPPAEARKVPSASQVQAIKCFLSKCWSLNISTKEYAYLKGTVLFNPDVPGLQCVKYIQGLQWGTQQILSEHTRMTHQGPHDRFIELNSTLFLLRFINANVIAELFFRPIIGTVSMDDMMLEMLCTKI
DAX1 inh-2: inhibitors of DAX1 repression of SF-1 activated StAR promoter. HEK293T StAR-luciferase reporter, SF-1/DAX-1 repression relief. inhibition, % at 6.8 µM. hit rate 1.1% among 370,000. AID 652010;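 active means inhibition above the mean over all tested compounds plus 3 SD, cut at about 3.6% in these data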;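 further: 0% = DAX-1 cells with DMSO and 100% = cells lacking DAX-1 with DMSO; higher inhibition means more luminescence from relief of DAX-1 repression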
ssDAF-12 act: activates DAF-12 receptor from parasite S. stercoralis. HEK293 ssDAF-12/GRIP1 lit1-tk-luc reporter, luminescence; % of 3 µM dafachronic acid response. activation, % at 6.8 µM. hit rate 1% among 370,000. AID 652126;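 active means activation above the mean over all tested compounds plus 3 SD, cut at about 0.9% in these data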;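 further: 0% = DMSO-only wells and 100% = 3 µM delta7-dafachronic acid wells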
* marks the source's active call; other numbers are inactive results; nt = no result shown. This is a sample that favours compounds with a hit; in the whole collection about 4.8% have one here.

SMILES | hcDAF-12 act | hgDAF-12 ag | SMARCA2 act | DAX1 inh-1 | DAX1 inh-2 | ssDAF-12 act
COc1ccc(/C([O-])=C(/C(=S)Nc2ccc(C)c(C)c2)n2c[n+](C)c3ccccc32)cc1OC | 2 | 2 | 0 | 0 | 0 | -1
COc1cccc(-c2nnc(SCC(=O)N3CC(C)CC(C)C3)o2)c1 (centres undefined) | -4 | -1 | -1 | 6.7* | 0 | -1
CCOC(=O)Cc1nnc(NC(=O)COc2ccc(OC)cc2)s1 | 3 | -2 | 0 | 4.7* | 0 | -2
CCCC(=O)NC(=S)Nc1nc(-c2ccc(OC)cc2)cs1 | 3 | 8 | 0 | 4.7* | 1 | 0
CCn1cc(Br)c(C(=O)Nc2ccc(F)c(Cl)c2)n1 | 3 | 10 | -2 | 2 | 0 | 1.7*
CCCC(=O)NCc1nc2ccccc2n1C | 1 | 0 | -1 | 0 | 0 | -1
Cc1cccc(-c2nsc(SCC(=O)N3CCCC3)n2)c1 | 2 | 13* | 6 | 2 | 3 | 0
Oc1ccc(-c2nc3ccccn3c2NCc2ccco2)cc1 | 0 | 6 | -1 | 4.3* | 0 | 0
COc1ccc(/C=C/c2nc3ccccc3n2C)cc1 | -4 | -12 | -4 | -4 | -2 | -3
CCOC(=O)Cc1csc(NS(=O)(=O)Cc2ccccc2)n1 | -1 | 2 | -2 | -1 | -1 | -1
CC1(C)C2CCC1(C(=O)O)c1nc3ccccc3nc12 (centres undefined) | -2 | 0 | -2 | 4.8* | 0 | -1
CCOc1ccc(N2CC(C(=O)Nc3cc(C)on3)CC2=O)cc1 (centres undefined) | -1 | 4 | 7 | 1 | 0 | -1
CN1C(=O)CSc2ccc(NC(=O)N3CCOCC3)cc21 | 1 | 0 | -1 | 3 | 0 | -1
COC(=O)c1ccccc1NC(=O)CSc1n[nH]c(-c2cccnc2)n1 | -1 | -2 | -3 | 0 | -1 | -2
O=C1c2ccccc2C(=O)N1c1ccccc1 | -2 | 1 | -1 | 5.2* | 0 | -2
CCC(CO)Nc1ncnc2c1cnn2-c1ccc(Cl)cc1 (centres undefined) | 4 | 2 | 1 | 0 | 4.0* | -1
O=C1c2ccccc2NC(c2cccs2)N1O (centres undefined) | 1 | 1 | 1 | 5.7* | 3.7* | -1
O=C(NCC(c1ccco1)N1CCN(c2ccccc2)CC1)c1cccs1 (centres undefined) | 1 | 0 | -1 | -1 | -1 | -1
Cc1[nH]n(-c2ccccc2)c(=O)c1C(c1ccccc1[N+](=O)[O-])C(C#N)C#N (centres undefined) | 5 | -2 | 0 | -1 | 0 | 1
Nc1[nH]n(-c2ccccc2)c(=O)c1N=Nc1ccccc1 | 4 | 9 | 2 | 3 | 1 | 1.3*
Nc1ccccc1Sc1nc2ccccc2[nH]1 | 8.9* | 1 | 9.2* | 0 | 3 | 0
COc1ccc(Nc2nnc(SCC(=O)NC3CCS(=O)(=O)C3)s2)cc1 (centres undefined) | 2 | 2 | 1 | 1 | 3.6* | 0
Cc1nc2ccc(C(=O)N/N=C/c3cc([N+](=O)[O-])ccc3O)cc2[nH]1 | 0 | 1 | -2 | 0 | 0 | -2
CN1c2ccccc2Oc2nnc(N3CCN(Cc4ccccc4)CC3)cc21 | -1 | 10* | 5 | -3 | 0 | -2
CC(=O)Nc1ccc(-c2ccnc3c2CC(C(=O)NCCc2ccccc2)O3)cc1 (centres undefined) | -1 | -1 | -3 | nt | 0 | -1
SMILES | hcDAF-12 act | hgDAF-12 ag | SMARCA2 act | DAX1 inh-1 | DAX1 inh-2 | ssDAF-12 act
O=c1ccn(-c2ccccc2)[nH]1 | 0 | 3 | 0 | 4.4* | 0 | -1
O=C(NCC1CCCO1)c1[nH]c(C(F)(F)F)nc1-c1ccccc1 (centres undefined) | 0 | 3 | -1 | nt | 0 | -1
c1ccc(CNc2nc(-c3cccnc3)cs2)cc1 | 0 | 11* | 2 | 1 | 0 | -1
COc1cccc(-c2ccc(NC(=O)C3CCCN(Cc4ccco4)C3)cc2)c1 (centres undefined) | -1 | 1 | -1 | 0 | -2 | -2
Oc1ccc(Cl)cc1-c1cc(-c2ccccc2)n[nH]1 | 5.7* | 11* | 0 | 1 | 1 | 1
Nc1[nH]c(N=NC(=O)c2ccccc2O)c2ccccc12 | 2 | 12* | 1 | 2 | 3 | -1
Cc1nnc(SCC(=O)N(CC(C)C)c2c(N)n(CC(C)C)c(=O)[nH]c2=O)n1-c1ccccc1 | 0 | -2 | -3 | 2 | 0 | -1
COc1ccccc1CNC(=O)Cn1ccc2cc(S(=O)(=O)N3CCCC3)ccc21 | -1 | -1 | -1 | 0 | -2 | 0
COc1cc2sc(-c3ccc(S(C)(=O)=O)cc3)c(-c3ccc4c(c3)OCO4)c2cc1OC | -2 | 0 | 0 | 0 | 0 | 0
CCOc1ccc(C(C)NC(=O)C2CCC2)cc1 (centres undefined) | 0 | 1 | -2 | 0 | 0 | -1
O=C1CCCCCN1CP(=O)(O)CN1CCCCCC1=O | -1 | 13* | 3 | 3 | 0 | -1
CCOc1ccc(S(=O)(=O)NCCC(=O)N2CCN(C(C)=O)CC2)cc1 | -1 | -3 | 1 | 0 | -1 | -1
CCOc1cc2c(cc1O)C(=NOC)CC1C2CCC2(C)C(O)CCC12 (centres undefined) | 1 | -6 | -5 | 1 | 4.3* | -1
CCc1ccc2oc(-c3ccc(OC)cc3)cc(=Nc3c(C)n(C)n(-c4ccccc4)c3=O)c2c1 | 9.1* | 17* | -1 | 0 | 6.5* | 0
CC(C)C(NS(=O)(=O)c1ccc2c(c1)oc(=O)n2C)C(=O)N1CCN(c2ccccc2F)CC1 (centres undefined) | -1 | -1 | -1 | 4.8* | -1 | -1
Nc1cc(N)nc(SCc2cccnc2)n1 | 1 | 3 | -2 | 0 | 1 | -1
COC(=O)c1nc(-c2ccc(C)cc2)oc1N(C)C | 5 | 2 | -1 | 1 | -1 | 1.0*
C=CC[C@]12CC=CC(=O)[C@@]1(O)O[C@H](c1ccc(OC)c(OC)c1)[C@H]2C | -2 | -8 | -1 | -4 | -3 | -2
Cn1nc(-c2ccc(Cl)cc2)c2cc(C(=O)N3CCCC3)sc21 | 3 | 0 | -1 | -2 | 0 | 0
CC[n+]1ccc(/C=C2\Sc3ccccc3N2CCCS(=O)(=O)[O-])c2ccccc21 | 4 | -1 | -4 | 0 | 0 | 1.2*
Cc1sc(N)nc1-c1ccc2c(c1)OCCO2 | 1 | 2 | 0 | -1 | 1 | -1
COc1ccc(C(=O)O/N=C(\N)c2ccccc2Cl)cc1OC | 3 | 8 | 3 | -1 | 0 | 0
Cc1cccc(N(C(=O)Cn2nnc(-c3ccccc3F)n2)C(C(=O)NC(C)(C)C)c2ccncc2)c1 (centres undefined) | 1 | 3 | 0 | 0 | 0 | -1
